# Assay results from ChEMBL document CHEMBL1961873, “Compounds: GSK PKIS; Assays: Nanosyn kinase panel” (2012).
# What was measured:
# [1] = target: Fibroblast growth factor receptor 4 (Homo sapiens) (UniProt P22455); details: at 1 µM;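 also: reported figure is the averaged percent inhibition of FGFR4, from the GSK PKIS kinase screening panel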
# [2] = target: Tyrosine-protein kinase Fgr (Homo sapiens) (UniProt P09769); details: at 0.1 µM
# [3] = target: Tyrosine-protein kinase Fgr (Homo sapiens) (UniProt P09769); details: at 1 µM
# [4] = target: Vascular endothelial growth factor receptor 1 (Homo sapiens) (UniProt P17948); details: at 0.1 µM
# [5] = target: Vascular endothelial growth factor receptor 1 (Homo sapiens) (UniProt P17948); details: at 1 µM
# [6] = target: Receptor-type tyrosine-protein kinase FLT3 (Homo sapiens) (UniProt P36888); details: at 0.1 µM
# [7] = target: Receptor-type tyrosine-protein kinase FLT3 (Homo sapiens) (UniProt P36888); details: at 1 µM
# [8] = system: T1, Receptor-type tyrosine-protein kinase FLT3 (Homo sapiens), P36888 [D835Y]; details: at 0.1 µM
# T1 sequence (whole entry): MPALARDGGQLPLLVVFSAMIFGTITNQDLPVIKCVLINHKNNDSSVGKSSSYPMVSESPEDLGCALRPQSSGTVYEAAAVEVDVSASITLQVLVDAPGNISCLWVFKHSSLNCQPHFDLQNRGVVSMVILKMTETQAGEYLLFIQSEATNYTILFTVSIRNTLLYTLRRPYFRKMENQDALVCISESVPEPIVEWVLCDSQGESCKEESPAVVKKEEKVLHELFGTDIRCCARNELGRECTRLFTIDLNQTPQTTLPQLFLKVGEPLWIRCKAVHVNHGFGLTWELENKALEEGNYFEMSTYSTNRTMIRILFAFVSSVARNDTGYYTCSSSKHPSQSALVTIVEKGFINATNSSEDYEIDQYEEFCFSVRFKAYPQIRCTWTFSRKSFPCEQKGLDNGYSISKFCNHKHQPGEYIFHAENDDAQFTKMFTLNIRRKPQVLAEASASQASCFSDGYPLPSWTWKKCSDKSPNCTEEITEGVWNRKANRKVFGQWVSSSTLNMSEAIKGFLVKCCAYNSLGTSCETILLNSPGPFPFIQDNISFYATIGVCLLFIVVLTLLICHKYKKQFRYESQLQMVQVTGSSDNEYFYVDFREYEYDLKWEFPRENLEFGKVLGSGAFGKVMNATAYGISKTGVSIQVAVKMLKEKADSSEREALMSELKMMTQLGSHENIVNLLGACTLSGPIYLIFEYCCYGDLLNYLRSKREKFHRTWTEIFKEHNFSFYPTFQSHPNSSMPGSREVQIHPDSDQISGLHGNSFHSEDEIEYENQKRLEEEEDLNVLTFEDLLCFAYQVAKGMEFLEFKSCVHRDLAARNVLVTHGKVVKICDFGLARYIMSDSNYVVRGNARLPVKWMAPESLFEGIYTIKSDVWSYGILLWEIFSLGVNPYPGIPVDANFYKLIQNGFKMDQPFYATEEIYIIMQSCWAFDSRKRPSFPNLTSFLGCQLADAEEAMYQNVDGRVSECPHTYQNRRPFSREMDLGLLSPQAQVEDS
# [9] = target: Non-receptor tyrosine-protein kinase TYK2 (Homo sapiens) (UniProt P29597); details: at 1 µM;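 also: values are mean percent inhibition of TYK2 kinase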
# [10] = target: T2, Tyrosine-protein kinase receptor TYRO3 (Homo sapiens) (UniProt Q06418); details: at 0.1 µM
# T2 sequence (whole entry): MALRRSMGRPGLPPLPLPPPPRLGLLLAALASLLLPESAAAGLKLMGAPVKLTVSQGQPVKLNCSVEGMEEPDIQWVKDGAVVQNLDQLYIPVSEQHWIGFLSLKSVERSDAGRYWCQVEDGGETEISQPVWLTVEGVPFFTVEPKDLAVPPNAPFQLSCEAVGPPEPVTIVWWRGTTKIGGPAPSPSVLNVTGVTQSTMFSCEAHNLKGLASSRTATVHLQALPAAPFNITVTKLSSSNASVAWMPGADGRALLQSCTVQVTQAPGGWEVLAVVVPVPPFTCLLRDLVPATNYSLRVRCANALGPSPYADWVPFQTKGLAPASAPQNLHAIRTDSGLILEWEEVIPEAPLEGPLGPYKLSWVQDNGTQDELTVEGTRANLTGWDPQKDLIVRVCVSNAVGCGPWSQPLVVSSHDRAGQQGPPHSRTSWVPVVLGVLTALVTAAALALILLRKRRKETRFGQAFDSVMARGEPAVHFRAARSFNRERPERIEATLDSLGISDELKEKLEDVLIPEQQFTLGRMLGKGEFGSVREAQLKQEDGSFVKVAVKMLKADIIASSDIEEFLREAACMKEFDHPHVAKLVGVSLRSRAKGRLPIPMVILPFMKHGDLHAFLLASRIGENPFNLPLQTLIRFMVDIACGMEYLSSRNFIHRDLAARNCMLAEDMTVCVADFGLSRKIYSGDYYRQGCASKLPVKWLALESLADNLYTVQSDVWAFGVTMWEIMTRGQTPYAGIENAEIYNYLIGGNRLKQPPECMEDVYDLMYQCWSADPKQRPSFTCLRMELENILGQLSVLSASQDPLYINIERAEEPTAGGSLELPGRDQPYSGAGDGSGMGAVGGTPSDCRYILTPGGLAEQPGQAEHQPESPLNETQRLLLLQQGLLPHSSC
# [11] = target: T2, Tyrosine-protein kinase receptor TYRO3 (Homo sapiens); details: at 1 µM
# [12] = target: Tyrosine-protein kinase Yes (Homo sapiens) (UniProt P07947); details: at 0.1 µM
# [13] = target: Tyrosine-protein kinase Yes (Homo sapiens) (UniProt P07947); details: at 1 µM
# [14] = target: T3, Tyrosine-protein kinase ZAP-70 (Homo sapiens) (UniProt P43403); details: at 0.1 µM
# T3 sequence (whole entry): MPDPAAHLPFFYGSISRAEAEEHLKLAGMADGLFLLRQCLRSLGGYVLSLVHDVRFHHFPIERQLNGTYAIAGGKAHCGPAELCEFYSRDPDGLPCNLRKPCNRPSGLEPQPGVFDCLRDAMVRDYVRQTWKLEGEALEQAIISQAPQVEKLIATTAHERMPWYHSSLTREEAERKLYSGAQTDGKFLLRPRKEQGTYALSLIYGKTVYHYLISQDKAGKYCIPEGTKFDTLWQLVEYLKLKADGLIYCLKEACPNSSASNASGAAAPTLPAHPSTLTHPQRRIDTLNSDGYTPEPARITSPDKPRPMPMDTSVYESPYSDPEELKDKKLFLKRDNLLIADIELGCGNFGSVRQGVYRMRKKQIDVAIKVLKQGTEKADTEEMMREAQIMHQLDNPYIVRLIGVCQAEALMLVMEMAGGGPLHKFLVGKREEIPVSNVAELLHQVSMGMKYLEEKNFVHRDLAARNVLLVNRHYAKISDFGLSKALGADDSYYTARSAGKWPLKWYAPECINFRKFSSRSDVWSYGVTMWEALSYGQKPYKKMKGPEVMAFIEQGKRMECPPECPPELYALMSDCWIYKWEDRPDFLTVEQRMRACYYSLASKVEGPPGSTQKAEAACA
# [15] = target: T3, Tyrosine-protein kinase ZAP-70 (Homo sapiens); details: at 1 µM
# [16] = target: Serine/threonine-protein kinase B-raf (Homo sapiens) (UniProt P15056); details: at 0.1 µM
# [17] = target: Serine/threonine-protein kinase B-raf (Homo sapiens) (UniProt P15056); details: at 1 µM
# [18] = system: Serine/threonine-protein kinase B-raf (Homo sapiens), P15056 [V600E]; details: at 0.1 µM
# [19] = system: Serine/threonine-protein kinase B-raf (Homo sapiens), P15056 [V600E]; details: at 1 µM
# [20] = target: RAF proto-oncogene serine/threonine-protein kinase (Homo sapiens) (UniProt P04049); details: at 0.1 µM;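 also: values are mean CRAF kinase inhibition from profiling of the GSK Published Kinase Inhibitor Set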
# RAF proto-oncogene serine/threonine-protein kinase (Homo sapiens), sequence (P04049 whole entry): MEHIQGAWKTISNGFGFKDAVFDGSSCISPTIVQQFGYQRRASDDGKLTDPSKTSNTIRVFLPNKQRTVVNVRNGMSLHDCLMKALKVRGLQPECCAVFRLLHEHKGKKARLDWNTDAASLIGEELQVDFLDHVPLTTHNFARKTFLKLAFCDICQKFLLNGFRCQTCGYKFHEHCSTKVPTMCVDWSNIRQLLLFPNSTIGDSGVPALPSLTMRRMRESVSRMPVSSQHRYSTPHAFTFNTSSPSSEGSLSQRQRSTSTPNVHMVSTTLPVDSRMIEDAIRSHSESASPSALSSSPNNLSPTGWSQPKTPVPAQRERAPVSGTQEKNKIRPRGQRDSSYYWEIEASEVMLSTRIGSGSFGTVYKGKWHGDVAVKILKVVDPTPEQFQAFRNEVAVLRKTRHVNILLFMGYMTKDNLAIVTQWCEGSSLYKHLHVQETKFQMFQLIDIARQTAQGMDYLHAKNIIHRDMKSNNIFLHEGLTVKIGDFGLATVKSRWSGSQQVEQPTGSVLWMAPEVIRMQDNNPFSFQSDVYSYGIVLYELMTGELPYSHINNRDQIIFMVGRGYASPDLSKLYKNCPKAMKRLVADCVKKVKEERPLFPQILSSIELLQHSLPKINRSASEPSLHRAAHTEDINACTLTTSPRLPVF
# Vascular endothelial growth factor receptor 1 (Homo sapiens), sequence (P17948 whole entry): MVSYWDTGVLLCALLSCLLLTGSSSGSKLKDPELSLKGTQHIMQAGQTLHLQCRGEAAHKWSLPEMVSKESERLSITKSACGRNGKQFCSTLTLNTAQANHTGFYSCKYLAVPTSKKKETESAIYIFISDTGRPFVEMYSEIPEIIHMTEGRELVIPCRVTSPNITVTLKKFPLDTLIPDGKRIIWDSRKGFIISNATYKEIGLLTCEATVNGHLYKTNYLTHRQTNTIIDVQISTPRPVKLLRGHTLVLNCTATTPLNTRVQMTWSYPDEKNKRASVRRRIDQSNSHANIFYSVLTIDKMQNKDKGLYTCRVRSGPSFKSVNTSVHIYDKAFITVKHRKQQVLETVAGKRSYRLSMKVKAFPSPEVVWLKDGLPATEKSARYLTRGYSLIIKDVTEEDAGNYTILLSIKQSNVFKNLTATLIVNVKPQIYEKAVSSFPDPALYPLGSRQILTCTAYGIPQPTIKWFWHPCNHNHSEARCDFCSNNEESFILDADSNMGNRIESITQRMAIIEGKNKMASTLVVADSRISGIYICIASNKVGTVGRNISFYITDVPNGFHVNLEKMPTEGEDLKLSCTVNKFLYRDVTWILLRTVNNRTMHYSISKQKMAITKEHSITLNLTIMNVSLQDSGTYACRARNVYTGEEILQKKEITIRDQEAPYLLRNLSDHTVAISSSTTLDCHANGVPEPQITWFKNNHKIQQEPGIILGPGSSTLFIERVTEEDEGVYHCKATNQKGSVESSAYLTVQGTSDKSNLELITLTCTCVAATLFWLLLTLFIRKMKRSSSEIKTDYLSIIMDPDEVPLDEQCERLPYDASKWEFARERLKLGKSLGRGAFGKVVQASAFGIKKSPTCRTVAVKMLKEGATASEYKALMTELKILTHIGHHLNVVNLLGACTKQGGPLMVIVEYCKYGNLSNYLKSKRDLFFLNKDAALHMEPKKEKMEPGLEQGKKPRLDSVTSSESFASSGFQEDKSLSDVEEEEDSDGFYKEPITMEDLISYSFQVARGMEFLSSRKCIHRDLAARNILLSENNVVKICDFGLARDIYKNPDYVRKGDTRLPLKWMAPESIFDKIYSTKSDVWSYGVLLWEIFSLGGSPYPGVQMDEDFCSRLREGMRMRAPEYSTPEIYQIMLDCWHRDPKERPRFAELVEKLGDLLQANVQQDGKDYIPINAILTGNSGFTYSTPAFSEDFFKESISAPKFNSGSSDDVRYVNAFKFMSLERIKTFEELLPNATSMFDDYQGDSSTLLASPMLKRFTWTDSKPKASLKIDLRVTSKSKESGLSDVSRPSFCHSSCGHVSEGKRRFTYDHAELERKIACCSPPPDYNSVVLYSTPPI
# Non-receptor tyrosine-protein kinase TYK2 (Homo sapiens), sequence (P29597 whole entry): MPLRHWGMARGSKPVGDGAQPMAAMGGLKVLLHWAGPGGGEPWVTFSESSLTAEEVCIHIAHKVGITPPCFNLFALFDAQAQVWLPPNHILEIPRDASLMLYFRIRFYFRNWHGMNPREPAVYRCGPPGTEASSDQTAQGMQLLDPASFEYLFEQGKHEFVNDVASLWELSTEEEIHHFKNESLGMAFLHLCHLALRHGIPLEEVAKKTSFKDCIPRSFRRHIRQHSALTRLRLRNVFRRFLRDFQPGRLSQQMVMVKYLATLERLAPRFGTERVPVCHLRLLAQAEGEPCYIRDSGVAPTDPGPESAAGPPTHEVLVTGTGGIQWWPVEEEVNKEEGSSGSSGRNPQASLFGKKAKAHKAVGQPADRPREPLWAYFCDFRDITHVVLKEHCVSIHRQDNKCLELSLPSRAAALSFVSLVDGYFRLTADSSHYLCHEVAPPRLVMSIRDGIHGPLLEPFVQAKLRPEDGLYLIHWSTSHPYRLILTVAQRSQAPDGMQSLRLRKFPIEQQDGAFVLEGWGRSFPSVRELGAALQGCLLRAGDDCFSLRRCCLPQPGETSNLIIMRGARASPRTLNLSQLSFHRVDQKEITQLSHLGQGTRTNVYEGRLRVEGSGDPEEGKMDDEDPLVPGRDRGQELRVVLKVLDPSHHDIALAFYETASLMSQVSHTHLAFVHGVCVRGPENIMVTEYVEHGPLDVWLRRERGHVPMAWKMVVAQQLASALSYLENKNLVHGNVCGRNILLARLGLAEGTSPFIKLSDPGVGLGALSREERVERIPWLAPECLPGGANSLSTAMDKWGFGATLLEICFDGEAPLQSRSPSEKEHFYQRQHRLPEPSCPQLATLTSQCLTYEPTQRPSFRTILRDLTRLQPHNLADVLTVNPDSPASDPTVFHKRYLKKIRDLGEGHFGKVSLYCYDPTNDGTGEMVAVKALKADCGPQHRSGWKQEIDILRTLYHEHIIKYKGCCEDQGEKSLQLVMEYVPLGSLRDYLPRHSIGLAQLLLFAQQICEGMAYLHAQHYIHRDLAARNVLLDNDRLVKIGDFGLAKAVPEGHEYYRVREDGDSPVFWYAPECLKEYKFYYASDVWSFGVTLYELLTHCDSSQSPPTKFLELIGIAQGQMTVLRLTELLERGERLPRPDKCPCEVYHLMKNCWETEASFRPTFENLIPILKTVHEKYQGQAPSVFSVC
# Serine/threonine-protein kinase B-raf (Homo sapiens), P15056 [V600E], sequence (P15056 whole entry V600E): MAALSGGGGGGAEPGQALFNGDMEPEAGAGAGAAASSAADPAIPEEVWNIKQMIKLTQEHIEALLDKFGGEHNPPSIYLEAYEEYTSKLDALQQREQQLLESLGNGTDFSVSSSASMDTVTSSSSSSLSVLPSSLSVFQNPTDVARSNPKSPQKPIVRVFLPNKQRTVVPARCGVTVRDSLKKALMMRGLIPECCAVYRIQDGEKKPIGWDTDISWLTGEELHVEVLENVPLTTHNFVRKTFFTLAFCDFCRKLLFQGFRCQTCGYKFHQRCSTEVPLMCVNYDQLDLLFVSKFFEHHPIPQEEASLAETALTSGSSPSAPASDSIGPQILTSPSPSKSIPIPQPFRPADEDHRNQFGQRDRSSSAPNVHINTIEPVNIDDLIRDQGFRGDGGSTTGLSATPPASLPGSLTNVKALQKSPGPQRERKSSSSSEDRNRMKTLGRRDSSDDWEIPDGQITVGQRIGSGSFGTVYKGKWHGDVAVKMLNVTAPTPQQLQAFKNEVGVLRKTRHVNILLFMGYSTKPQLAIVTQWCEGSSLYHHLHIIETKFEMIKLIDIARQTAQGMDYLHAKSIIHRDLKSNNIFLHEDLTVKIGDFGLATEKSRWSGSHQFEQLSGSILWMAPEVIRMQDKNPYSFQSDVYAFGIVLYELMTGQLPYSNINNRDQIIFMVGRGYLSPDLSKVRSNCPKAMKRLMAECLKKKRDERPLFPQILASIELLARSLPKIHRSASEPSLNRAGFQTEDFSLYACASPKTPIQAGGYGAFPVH
# Serine/threonine-protein kinase B-raf (Homo sapiens), sequence (P15056 whole entry): as the sequence (P15056 whole entry V600E) above, with E600V counted along it
# Tyrosine-protein kinase Yes (Homo sapiens), sequence (P07947 2-543 limits assumed): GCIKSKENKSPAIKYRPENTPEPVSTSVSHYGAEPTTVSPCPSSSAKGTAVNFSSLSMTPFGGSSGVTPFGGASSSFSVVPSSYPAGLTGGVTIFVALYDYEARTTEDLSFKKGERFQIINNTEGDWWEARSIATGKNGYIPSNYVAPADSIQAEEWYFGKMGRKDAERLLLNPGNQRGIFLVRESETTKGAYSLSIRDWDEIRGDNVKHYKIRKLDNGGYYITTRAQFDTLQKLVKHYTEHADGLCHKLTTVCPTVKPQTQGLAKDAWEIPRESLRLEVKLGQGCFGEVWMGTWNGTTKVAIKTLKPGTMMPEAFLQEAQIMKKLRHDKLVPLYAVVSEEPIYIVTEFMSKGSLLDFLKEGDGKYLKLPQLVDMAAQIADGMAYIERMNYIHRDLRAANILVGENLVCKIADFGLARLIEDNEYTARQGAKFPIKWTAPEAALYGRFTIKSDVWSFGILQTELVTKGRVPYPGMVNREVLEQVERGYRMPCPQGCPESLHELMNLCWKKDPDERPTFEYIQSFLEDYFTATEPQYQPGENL
# Tyrosine-protein kinase Fgr (Homo sapiens), sequence (P09769 2-529 limits assumed): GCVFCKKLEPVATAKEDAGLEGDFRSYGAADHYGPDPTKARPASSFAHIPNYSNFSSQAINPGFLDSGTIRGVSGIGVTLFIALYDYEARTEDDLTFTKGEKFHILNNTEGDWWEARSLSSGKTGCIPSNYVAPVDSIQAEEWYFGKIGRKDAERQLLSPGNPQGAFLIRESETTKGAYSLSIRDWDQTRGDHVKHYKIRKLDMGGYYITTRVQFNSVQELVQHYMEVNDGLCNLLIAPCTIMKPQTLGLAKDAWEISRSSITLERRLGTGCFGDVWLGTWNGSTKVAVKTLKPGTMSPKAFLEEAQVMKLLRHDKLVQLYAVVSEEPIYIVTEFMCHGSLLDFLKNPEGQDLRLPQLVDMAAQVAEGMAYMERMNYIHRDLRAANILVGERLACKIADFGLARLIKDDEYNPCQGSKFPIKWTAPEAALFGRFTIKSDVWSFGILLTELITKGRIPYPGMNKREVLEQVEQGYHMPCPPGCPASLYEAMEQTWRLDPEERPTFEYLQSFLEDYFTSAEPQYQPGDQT
Compound,inhibition [1] [%],inhibition [2] [%],inhibition [3] [%],inhibition [4] [%],inhibition [5] [%],inhibition [6] [%],inhibition [7] [%],inhibition [8] [%],inhibition [9] [%],inhibition [10] [%],inhibition [11] [%],inhibition [12] [%],inhibition [13] [%],inhibition [14] [%],inhibition [15] [%],inhibition [16] [%],inhibition [17] [%],inhibition [18] [%],inhibition [19] [%],inhibition [20] [%]
Fc1ccc(-c2nc3n(c2-c2ccncc2)CCS3)cc1,-1.43,3.23,5.64,0.95,4.64,2.5,4.49,4.1,-3.88,2.21,2.33,3.03,7.29,-2.56,-1.24,5.8,7.17,5.81,5.73,1.81
N#Cc1ccc(Oc2nccc(-c3c(-c4ccc(F)cc4)ncn3C3CCNCC3)n2)cc1,-0.84,3.69,6.62,-0.44,-0.67,-0.97,3.98,-7.02,-0.38,2.69,3.55,3.38,3.87,-0.57,1.9,6.93,6.24,4.98,4.44,-1.66
COc1cc(C)c(N(C)C(=O)CN(C)C)cc1Nc1nc(Nc2cccc(F)c2C(N)=O)c2cc[nH]c2n1,-2.22,0.53,2,-0.09,1.09,1.42,2.03,0.68,-1.64,1.86,-0.84,0.04,-3.38,-1.25,-6.34,1.62,3.95,2.25,3.53,-0.36
COc1cc(N2CCN(C(C)C)CC2)ccc1Nc1nc(Nc2ccc(F)cc2C(=O)NC[C@@H](O)CO)c2cc[nH]c2n1,-2.11,4.37,1.14,1.41,1.28,1.53,2.54,0.41,-2.95,2.87,5.76,1.99,12.3,-0.52,5.52,6.98,5.88,7.48,4.83,-2.46
C[C@@H](Oc1cc(-n2cnc3ccc(OCC4CCN(C)CC4)cc32)sc1C(N)=O)c1ccccc1Cl,4.52,2.78,13.7,1.38,-0.37,6.77,16.1,-8.99,-4.49,2.99,6.74,2.66,15.5,4.61,6.88,8.65,10.6,6.37,5.47,3.88
Fc1ccc(-c2ncn(C3CCNCC3)c2-c2ccnc(Oc3ccc(Oc4ccccc4)cc3)n2)cc1,3.31,-0.13,4.83,-0.48,3.29,2.97,1.85,-3.32,-3.59,1.47,2.08,0.21,4.26,0.95,0.36,6.4,11.6,4.03,8.67,1.44
Fc1ccc(-c2c(-c3ccncc3)nc3n2CCS3)cc1,0.11,2.37,2.64,0.25,1.28,0.81,1.71,-1.87,0.83,1.94,1.69,2.78,5.33,0.51,-2.36,4.16,4.3,3.07,4.28,2.08
CCS(=O)(=O)c1ccc(OC)c(Nc2ncc(-c3cccc(-c4ccccc4F)c3)o2)c1,16.3,11.9,52.1,24.9,68.4,6.25,30,5.31,1.31,3.28,19.6,25.7,73,1.06,-0.05,1.09,1.46,0.74,1.89,-0.07
COc1ccc(-c2ccc3c(NC(=O)C4CC4)n[nH]c3n2)cc1,0.39,3.05,6.74,-0.58,0.09,0.61,3.42,-3.58,-0.42,2.92,21.7,2.13,8.75,0.8,-3.24,3.14,2,3.73,1.97,-1.88
CS(=O)(=O)CCNCc1ccc(-c2ccc3ncnc(Nc4ccc(OCc5ccccc5)c(Br)c4)c3c2)o1,-1.47,4.84,10.8,-0.47,2.16,4.34,1.3,-8.89,-4.08,2.52,2.72,4.45,20.7,-2.48,-1.83,4.73,4.32,3.23,2.38,3.26
NC(=O)c1cc(-c2ccncc2)cc(-c2ccccc2)c1N,1.49,6.05,27,1.74,5.65,-1.2,4.55,-0.35,-2.55,2.62,3.61,7.5,36,4.11,29,8.42,8.98,8.18,8.65,1.06
c1ccc(-c2n[nH]cc2-c2ccnc(-c3ccc(OCCN4CCOCC4)cc3)c2)nc1,4.93,4.14,6.86,3.88,15.6,-2.01,1.37,-0.15,1.87,-0.18,-0.82,-1.99,2.34,5,0.13,-2.91,-2.83,-4.04,-1.12,-0.28
COc1cc2ncn(-c3cc(OCCc4ccccc4)c(C(N)=O)s3)c2cc1OC,2,-0.62,7.7,1.49,4.71,0.81,7.46,0.74,-2.99,0.78,0.83,1.03,4.7,0.43,0.59,3.24,3.36,3.25,3.42,0.38
